A selection: hits, their analogues and other compounds. The true share with any hit is near 5.9%.
TrxR1 inh – qHTS Assay for Inhibitors of Mammalian Selenoprotein Thioredoxin Reductase 1 (TrxR1): qHTS; recombinant rTrxR1, NADPH fluorescence consumption, selenite substrate; AID 588453, 2011; Potency, µM (series often up to 114 µM), hits mostly inhibitors; Thioredoxin reductase 1, cytoplasmic (Rattus norvegicus), O89049; 1% of 390,000 active; note: nearly all actives have a fitted effect of over 65% in size
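Rat TrxR1 (90 nM in the dispensed reagent) was pre-reduced with 400 uM NADPH for 5 min at room temperature, then incubated with compound for 15 min. After 400 uM selenite was added, NADPH fluorescence (Ex 340/Em 450 nm) was followed for 8 min.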
Coupling enz – qHTS Assay for Inhibitors of Fructose-1,6-bisphosphate Aldolase from Giardia Lamblia: Coupling assay counterscreen; AID 2472, 2010; coupling enzyme system counterscreen, AmpLite Red fluorescence; 0.67% of 290,000 active; activity change, negative = inhibition, % at 58.2 µM, hits read low; in the data active = activity change below about -30%
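Counterscreen lacking aldolase: glyceraldehyde-3-phosphate coupling-enzyme reagent preincubated 10 min at RT with compound (at 57.5 uM final), then substrate/coupling system with AmpLite Red added; fluorescence read at 525/598 nm after 20 min RT.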
RORg inh – qHTS for inhibitors of ROR gamma transcriptional activity; Nuclear receptor ROR-gamma (Mus musculus), P51450; Drosophila S2 Gal4-RORgamma UAS-luciferase reporter, 20 h; Potency, µM (series often up to 53.6 µM), actives largely listed as inhibitors; 5.4% of 310,000 active; AID 2551, 2010; note: nearly all actives have a fitted effect of over 60% in size
Target sequence (P51450 whole entry, looked up, the tested form may be a part): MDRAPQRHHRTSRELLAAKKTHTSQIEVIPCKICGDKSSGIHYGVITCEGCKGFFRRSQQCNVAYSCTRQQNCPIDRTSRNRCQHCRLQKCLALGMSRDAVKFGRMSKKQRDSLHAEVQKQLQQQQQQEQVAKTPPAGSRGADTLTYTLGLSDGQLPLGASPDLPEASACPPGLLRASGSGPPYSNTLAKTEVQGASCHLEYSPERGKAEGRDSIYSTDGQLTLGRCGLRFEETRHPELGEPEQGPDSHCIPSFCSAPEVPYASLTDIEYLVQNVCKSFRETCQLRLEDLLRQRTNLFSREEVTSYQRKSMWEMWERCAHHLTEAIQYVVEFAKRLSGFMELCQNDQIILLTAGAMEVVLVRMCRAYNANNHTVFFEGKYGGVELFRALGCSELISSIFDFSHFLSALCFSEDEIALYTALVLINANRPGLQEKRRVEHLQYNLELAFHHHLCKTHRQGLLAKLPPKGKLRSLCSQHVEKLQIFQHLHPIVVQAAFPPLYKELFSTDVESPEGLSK
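Luciferase reporter read in Schneider cells carrying Gal4-RORγ (mouse) and UAS-Photinus luciferase; cells given compound 1 h before 700 uM copper sulfate induction, then incubated 20 h at ambient temperature.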
TrxR1 substrate – qHTS Assay for Substrates of Mammalian Selenoprotein Thioredoxin Reductase 1 (TrxR1): qHTS; Potency, µM (series often up to 114 µM); 0.01% of 390,000 active; Thioredoxin reductase 1, cytoplasmic (Rattus norvegicus), O89049; purified TrxR1 substrate turnover, NADPH consumption readout; AID 588456, 2011; note: nearly all actives have a fitted effect of over 50% in size
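Rat TrxR1, dispensed at 90 nM, was prereduced with 400 uM NADPH (final) for 5 min at ~22 deg C, then incubated with compound 15 min before 400 uM selenite. A first-read NADPH fluorescence drop versus no-compound background flagged substrates.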
GALK inh – qHTS Assay for Inhibitors of Human Galactokinase (GALK); Purified GALK, Kinase-Glo residual ATP luminescence; Potency, µM (highest dose often 57.5 µM), hits mostly inhibitors; 0.007% of 270,000 active
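Human GALK (5 nM) with 35 uM ATP and 100 uM galactose in 20 mM HEPES pH 8.0, 5 mM MgCl2, 60 mM NaCl, 1 mM DTT, 0.01% BSA. After 1 h at room temperature, leftover ATP was read by Kinase-Glo Plus luminescence.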
Gal4-VP16 FLuc – VP16 counterscreen qHTS for inhibitors of ROR gamma transcriptional activity. Drosophila S2 Gal4-VP16 UAS-luciferase, luminescence, 20 h. Potency, µM (top dose mostly 53.6 µM), usual class: inhibitors. 3.5% of 310,000 active;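 note: Gal4-VP16 expression switched on by copper sulfate through the metallothionein promoter; nearly all actives have a fitted effect of over 50% in size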
Numbers stand for hits; 0 = inactive; ? = inconclusive; - = no result given; [ ] = dose if it differs, or a comment. Unless noted, calls come from the whole dose curve; as a rule, active = well fitted curve in the direction sought with a large enough effect; inconclusive = small, poorly fitted or top-dose-only effect, or another doubt; inactive = no such curve, though single readings can be large; an effect the other way counts as inactive or inconclusive.

SMILES	TrxR1 inh	Coupling enz	RORg inh	TrxR1 substrate	GALK inh	Gal4-VP16 FLuc
COc1ccc(S(=O)(=O)N(CC(=O)Nc2ccccc2C(=O)N2CCOCC2)c2ccc(F)cc2)cc1	0	-	0	0	0	0
O=C(NCCCN1CCOCC1)c1sc2cc([N+](=O)[O-])ccc2c1Cl	0	-60	0	0	0	?
N#C/C(=C\c1ccccc1O)C(=O)Nc1ccccn1	0	0	0	0	0	0
COC(=O)c1ccc(-c2nc3cc(Cl)c(N)cc3s2)cc1	0	-32	5µM	0	0	0[0.365 µM]
Cc1ccc(N2C(=S)N=C(Nc3ccccc3C)C23CCOC(C)(C)C3)cc1 (stereo not drawn)	0	0	4.5µM	0	0	13µM
CC(C)CC(=O)Nc1nnc(S(=O)(=O)N2CCc3ccccc32)s1	0	0	0	0	-	0
Cc1ccc(-c2csc(N/N=C/C=C/c3ccccc3)n2)cc1	0	0	2.8µM	0	-	?
Cc1ccc(OCCn2c(=S)[nH]c3ccccc32)c(C(C)C)c1	0	0	3.55µM	0	0	3.98µM
C=CCn1c(Cc2c[nH]c3ccccc23)nnc1SCC(=O)NCc1ccccc1	0	0	0	0	-	0
CCn1c(-c2ccc(N(C)C)cc2)nc2ccccc21	0	-	6.31µM	0	0	?
Cc1cc2ccc(C)c(C)c2nc1SCC#N	0	0	0	0	0	0
COc1ccc(N2CCN(CCCNC(=O)Cn3c(-c4cccs4)cc4ccccc43)CC2)cc1	0	-	-	0	-	-
CC1CN(C(=S)Nc2ccc(Br)cc2)CC(C)O1 (stereo not drawn)	0	0	?	0	0	?
S=C(NCC1CCCO1)Nc1cccc(Cl)c1 (stereo not drawn)	0	0	15.8µM	0	0	20µM
COc1ccc(N2CCN(CC(O)COC(c3ccc(F)cc3)c3ccc(F)cc3)CC2)cc1 (stereo not drawn)	0	0	0	0	0	0
CCNC(=O)CSc1nnc(CN2CCCCCC2=O)n1-c1ccccn1	0	0	0	0	0	0
CC(=O)c1cccc(NC(=S)NC(=O)c2cncc(Br)c2)c1	22µM	0	10µM	0	0	18µM
COc1cc(SC)ccc1C(=O)Nc1ccon1	0	0	0	0	0	0
Cc1nnc(NC(=O)c2oc3c(ccc4ccccc43)c2C)s1	0	0	13µM	0	0	0
O=C(COc1ccc2ccccc2c1)Nc1ccncc1	0	0	?	0	0	13µM
CC1CCN(C(=O)c2[nH]cnc2C(=O)NCC(=O)OCc2ccccc2)CC1	0	0	0	0	-	0
COc1ccc2nc(SCCOC(=O)Nc3ccc(Cl)cc3)nc(C)c2c1	0	0	?	0	0	?
CN(C)c1nc(NS(=O)(=O)c2ccc(Cl)cc2)nc(N(C)C)n1	0	-32	0	0	0	0
O=C1N=C(N2CCOCC2)S/C1=C/c1ccc(-c2ccc(F)cc2)o1	0	0	0	0	0	0
CC1CCN(S(=O)(=O)c2ccc3c(c2)C(=NO)c2cc(S(=O)(=O)N4CCC(C)CC4)ccc2-3)CC1	0	0	1.8µM	0	-	0.79µM
SMILES	TrxR1 inh	Coupling enz	RORg inh	TrxR1 substrate	GALK inh	Gal4-VP16 FLuc
O=C(Nc1nccs1)c1cccc(N2C(=O)c3cccc4c([N+](=O)[O-])ccc(c34)C2=O)c1	0	0	7.08µM	0	0	7.08µM
COc1ccc(C(=O)NCCSc2ccccn2)cc1	0	0	13µM	0	0	?
CCn1cc(C(=O)O)c(=O)c2cc(F)c(N3CCN(C(=S)NC(=O)c4c(OC)cccc4OC)CC3)cc21	0	0	0	0	0	0
Cc1ccc(-n2c(CC#N)n[nH]c2=S)c(C)c1	0	0	0	0	-	0
N#CC1=C(N)SC(N)=C(C#N)C1C1CC=CCC1 (stereo not drawn)	?	0	16µM	0	0	?
CC1(C(=O)NNC(=S)NCc2ccco2)CC1(Cl)Cl (stereo not drawn)	0	0	8.91µM	0	0	0
CC(C)NC(=S)N/N=C/C1=CCC2CC1C2(C)C (stereo not drawn)	0	0	0.79µM	0	0	1.8µM
Cc1ccc(NC(=S)Nc2cccc3cnccc23)cc1C	0	-44	?	0	0	3.2µM
COC(=O)C(Cc1c[nH]c2ccccc12)NC(C)=O (stereo not drawn)	0	0	14µM	0	0	0
CCOC(=O)/C(=N/Nc1ccc(OC)cc1)N1CCCc2ccccc21	0	-42	0	0	0	0
CCOC(=O)c1nnn(-c2nonc2N)c1CS(=O)(=O)c1ccccc1	0	0	0	0	-	0
CCCOc1ccc(N2C(=O)CC(N(O)c3ccccc3)C2=O)cc1 (stereo not drawn)	7.9µM	0	?	0	0	0
CCN(C(=O)COC(=O)C1CCC(C(C)(C)C)CC1)c1c(N)n(Cc2ccccc2)c(=O)[nH]c1=O (stereo not drawn)	0	-	-	0	-	-
CCOc1cccc(-c2c(C(=O)N/N=C/c3cccs3)nnn2-c2nonc2N)c1	0	-	7.08µM	0	0	11.2µM
O=C(NNc1nc2c(F)cc(F)cc2s1)C1=COCCO1	0	0	8.9µM	0	0	0
CCc1ccc(-n2c(C)cc(/C=N/NC(=O)c3ccncc3)c2C)cc1	0	0	7.1µM	0	0	20µM
COc1ccc2c(c1)CCc1c(C(=O)NCCCn3ccnc3)noc1-2	15.8µM	0	0	0	0	0
COc1ccc(Nc2ncnc3sc4c(c23)CCCC4)cc1	0	-	-	0	-	-
Cc1ccc(-c2nnc(NC(=O)c3ccco3)o2)c(C)c1	0	-	-	0	-	-
COC(=O)N/N=C/c1ccc(-c2ccc(C)c(Cl)c2)o1	0	0	?	0	0	0
CC(=O)Nc1ccc(NC(=S)NC(=O)c2cc3ccccc3o2)cc1	0	0	0	0	0	0
CCC(=O)N1c2ccc(S(=O)(=O)CCC(=O)Nc3ccc(OC)cc3OC)cc2CC1C (stereo not drawn)	0	-	0	0	0	0
CCS(=O)(=O)CCSc1nc2ccccc2s1	0	0	0	0	0	0
Cc1cccc(NC2=NC(=S)N(c3cccc(C(=O)O)c3)C23CCCCC3)c1	0	0	0	0	0	0[10 µM]
c1ccc(-c2nc3ccccc3o2)nc1	0	0	0	0	0	0
Cc1ccc(S(=O)(=O)N(C)c2ccc(C(=O)Nc3c(C)n(C)n(-c4ccccc4)c3=O)cc2)cc1	0	0	0	0	0	0
CC1CCCCN1C(=O)COC(=O)c1cc(-c2cccs2)nn1-c1ccccc1 (stereo not drawn)	0	-	-	0	-	-
O=C(N/N=C/C=C/c1cccc([N+](=O)[O-])c1)c1ccncc1	0	0	7.1µM	0	0	?
CCOc1ccc(N2C(=O)CC(N3CCN(c4ccc(F)cc4)CC3)C2=O)cc1 (stereo not drawn)	0	0	0	0	0	0
